# The entries come from a sample that favours hits as a whole.
# VACV E9 pol inh – vaccinia E9 polymerase processive synthesis inhibition; in vitro processive DNA synthesis, absorbance read-out; hits give low values; normalized absorbance, % (no concentration beside the values); hit rate 0.94% among 46,000; AID 493162; in the data active = normalized absorbance mostly below about 85%, no sharp cut-off; inactive = mostly above about 86%
# * hit, by the source's call; ! = repeats disagree.
SMILES,VACV E9 pol inh
c1cc[n+](C[n+]2ccccc2)cc1,103
CC(C)CCNC(=O)c1cccc2c1SCCC2=O,115
COc1ccc(C)cc1N(C)C(=O)c1cc2c(=O)[nH]c3ccc(C)cc3c2s1,96
O=C1CCNc2ccc(C(F)(F)F)cc2N1,93
Cc1cccc(NC(=O)CC(=O)c2ccccc2)c1,105
N#CC(C#N)=C(N)SCc1ccccc1,115
O=C(CCN1CCN(C2c3ccccc3-c3ccccc32)CC1)Nc1cccc(C(F)(F)F)c1,98
CN(Cc1ccccc1)C(=O)CNc1ccc(Br)cc1,102
CC(=O)n1c(=O)n(C(C)=O)c2ccccc21,89
N#Cc1c(N)n(CCc2ccccc2)c2nc3ccccc3nc12,94
Oc1ccccc1C=Nc1ccccc1O,101
COc1ccc2c(c1)C(=O)C(CC1(O)C(=O)N(C)c3ccccc31)CC2 (centres undefined),95
O=C(c1cnn(C(=S)Nc2ccccc2)c1)c1cc(Cl)ccc1O,85
O=C(NCc1ccccc1)C1CCCN(S(=O)(=O)c2ccc3nc(-c4ccccc4)[nH]c3c2)C1 (centres undefined),97
O=C(Nc1nccs1)c1cc(Cl)sc1Cl,101
OC(CN1CCNCC1)Cn1c2ccc(Br)cc2c2cc(Br)ccc21 (centres undefined),31*
CNc1nc(N2CCc3ccccc32)ncc1F,56*
NC(=O)NC(=O)CC1Nc2ccccc2NC1=O (centres undefined),99
CNC(=O)COc1ccc(NC(=O)CCn2nc(-c3ccc(Cl)cc3)c3ccccc3c2=O)cc1,100
CCn1cc(C(=O)O)c(=O)c2cc(F)c(N3CCNCC3)cc21,77*
COc1nc(-c2ccccc2)nc(Cl)c1NC(=O)c1cccs1,96
CC(=O)Nc1ccc(N=Cc2ccc(OC(=O)c3cccnc3)cc2)cc1,100
Cc1ccc(-c2n[nH]c3c2C(c2ccccc2Cl)N(c2ccc(Cl)cc2)C3=O)cc1 (centres undefined),104
O=c1n(CCCN2CCN(c3cccc(Cl)c3)CC2)nc2ccccn12,15*
CCN1CCN(c2ccc(NC(=O)c3cccc(Br)c3)cc2)CC1,97
SMILES,VACV E9 pol inh
CC(=O)Nc1ccc(C(=O)OCC(=O)Nc2ccc3ccccc3c2)cc1,74
Clc1ccc(Sc2ncccn2)cc1,84
O=C(/C=C/c1ccco1)C1=C(O)c2ccccc2C1=O,106
O=C1Nc2ccccc2O/C1=C\c1ccccc1,106
Cc1c(C(=O)O)cc(-c2ccccc2)n1CCSCc1c(F)cccc1Cl,82*
CCOC(=O)C1=C(Cn2ccnc2)NC(=O)NC1c1ccc(Cl)cc1 (centres undefined),111
CCSC1=C(C#N)C(=O)NC(C(C)C)S1 (centres undefined),94
O=C(Nc1ccccc1)Nc1ccc(Br)cc1,100
Cc1cc(O)c(CN2CCN(C)CC2)c2oc(=O)c3ccccc3c12,81*
COc1ccc(-c2cc(=Nc3ccc(O)cc3)c3cc(C)ccc3o2)cc1,54*
NC(=O)C1OC(c2ccccc2)OC1C(N)=O (centres undefined),92
Cc1cc(C)cc(NC(=O)Nc2ccc(N(C)C)cc2)c1,97
O=C(OCCO)c1cccc2c1-c1ccccc1C2=O,74*
CS(=O)(=O)N1CCN=C1SCc1ccc(Cl)c(Cl)c1,56*
CC1CCN(CC(O)COc2ccccc2Br)CC1 (centres undefined),108
O=C1Nc2ccc(S(=O)(=O)N(CCO)CCO)c3cccc1c23,100
OC(CN1CCN(c2cccc(Cl)c2)CC1)Cn1c2ccccc2c2ccccc21 (centres undefined),100
COc1ccc2c(c1)c1c3n2CCNC3CCC1 (centres undefined),92
CN(C)c1cccc(C(=O)OCC(N)=O)c1,105
CC1CCC2(CC1)Nc1ccccc1C(=O)N2CCc1ccccc1 (centres undefined),100
CCOC(=O)C(C)n1nc(C)c2sc3ccccc3c2c1=O (centres undefined),92
CCC(N=c1cc(-c2ccc(OC)cc2)oc2ccc(C)cc12)C(=O)O (centres undefined),98
c1ccc(-c2nc(N3CCCC3)nc3ccccc23)cc1,99
O=c1cc(-c2ccccc2)oc2cc(O)cc(O)c12,100
Cc1ccc(CNC(=O)c2oc3ccccc3c2-n2cccc2)cc1,108
SMILES,VACV E9 pol inh
CC1CC(C)CN(CC(O)Cn2c3ccccc3c3ccccc32)C1 (centres undefined),92
O=C1CCCN2N=C(SCC(=O)NCc3ccccc3)SC2=N1,102
C=CCN1C(=O)/C(=C\c2ccccc2F)S/C1=N\c1nnc(C)s1,101
CN1CCN(CCNC(=O)c2cc3c(=O)n(C)c4ccccc4c3n2C)CC1,62*
O=C(NCCCN1CCOCC1)c1ccc(CN2C(=O)CCn3nccc32)cc1,101
COc1ccc2c(C)cc(SCC(=O)Nc3ccccc3)nc2c1,102
Cn1cccc1Cc1nnc(SCC(=O)NC2CCCC2)n1C,106
Cc1cc(N=Cc2c[nH]c3ccccc23)ccc1Br,95
COc1cc(OC)cc(C(c2[nH]c(C)nc2O)C(C#N)C#N)c1 (centres undefined),93
COc1ccc(C2N=C(N3CCc4ccccc43)SC(N)=C2C#N)cc1 (centres undefined),102
Cc1ccc(S(=O)(=O)Nc2c(-c3ccccc3)c3cc(C)ccc3[nH]c2=O)cc1,94
Cc1ccc(NCC(=O)n2c3c(c4ccccc42)CCCC3)cc1Cl,100
COc1ccc(NC(=O)c2ccccc2I)cn1,110
Cc1ccc2c(Sc3ccc(Cl)cc3)c(C(=O)O)[nH]c2c1,57*
Cc1cc(I)ccc1NC(=O)C(C(C)C)N1C(=O)c2ccccc2C1=O (centres undefined),100
O=C1N/C(=N\O)S/C1=C/c1ccc(O)cc1,84*
O=C(O)c1oc2ccc(Br)cc2c1-n1cccc1,67*
S=c1nc2[nH]c(=S)[nH]c(=S)c2c(-c2ccco2)[nH]1,60*
O=C(Cn1c(=O)n2nc(-c3ccccc3)nc2c2ccccc21)c1ccc(Br)cc1,104
Cc1c(C)n(CC(O)CN2CCCCC2C)c2ccccc12 (centres undefined),103
CCSC1=C(C#N)C(=O)NC(c2ccc(OC)cc2)S1 (centres undefined),101
CN(C)C(=O)Oc1ccnc(SCc2ccc(Cl)cc2Cl)n1,99
COC(=O)C1CCN(c2ncc(C(F)(F)F)cc2Cl)CC1,98
Cc1cc(C)n2c(Nc3c(C)cccc3C)c(-c3ccc(Cl)s3)nc2n1,94
CCN1CCN(CCCNC(=O)c2ccc3nc(/C=C(\O)c4ccc(OC)cc4)c(=O)[nH]c3c2)CC1,48*
SMILES,VACV E9 pol inh
COc1cccc2cc(C(=O)NCCc3c(C)[nH]c4ccc(OC(F)(F)F)cc34)c(=O)oc12,100
CC(=O)ON(Cc1c(C)no[n+]1[O-])Cc1c(C)no[n+]1[O-],95
CCn1c2ccccc2c2cc(/C=N/n3cnnc3)ccc21,61*
COc1ccc(-c2noc(N(CCC#N)c3ccccc3)n2)cc1,103
CC[n+]1c(-c2ccccc2)c2cc(N)ccc2c2ccc(N)cc21,12*
Cc1ccc(-n2nnnc2-c2nc3ccccc3s2)cc1,111
Oc1ccccc1C=Nc1ccc(-c2nc3ccccc3s2)cc1,100
Brc1ccc(-c2ccc3ccccc3n2)s1,104
CCC1(C)OC(=O)N(CCc2c(C)[nH]c3ccccc23)C1(C)O (centres undefined),99
Cc1ccc(C)n1-c1cccc(C(=O)O)c1,11*
Cc1cc(C)n(C(=O)CNC(=O)c2ccccc2)n1,111
Cc1cccc(NC(=O)C(NC(=O)c2ccc(C34CC5CC(CC(C5)C3)C4)cc2)C(C)C)n1 (centres undefined),101
Cc1c(C(=O)/C=C/N(C)C)nnn1-c1ccccc1,96
N#CSCC(=O)n1c2ccccc2c2ccccc21,100
Cc1sc(/N=C/c2c[nH]c3ccccc23)c(C#N)c1C,92
CCS(=O)(=O)N1CCN=C1SCc1ccc(C)cc1,101

# High-throughput results from PubChem BioAssay.
